Measurements taken from PubChem BioAssay (NCATS).
Records with an inconclusive call do not appear. Active and inactive are the calls of the source. Unless noted, the call rests on the fitted dose curve; in most records, active means well fitted curve in the direction sought with a large enough effect; inconclusive means small, poorly fitted or top-dose-only effect, or another doubt; inactive means no such curve, though single readings can be large; an effect the other way counts as inactive or inconclusive.

Assays:
[1] = Cell Viability - LYMP2-003 (AID 965);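 further: potency means the concentration at half of the fitted maximal effect; cells exposed to compounds for 24 h before reading; nearly all actives have a fitted effect of over 50% in size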
Procedure, shortened: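 Acute cytotoxicity is scored as a concentration-dependent drop in intracellular ATP, measured by luciferase luminescence in human lymphoblastoid cells treated for 24 hours at 37 C. AC50 values derive from Hill-equation modelling.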

[2] = Cell Viability - LYMP2-004 (AID 966); further: potency means the concentration at half of the fitted maximal effect; nearly all actives have a fitted effect of over 65% in size
Procedure, shortened: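 qHTS cytotoxicity: human lymphoblastoid line, 24 hr compound treatment, 37 C, complete medium. Viability read as cellular ATP via luciferase luminescence; tetraoctylammonium bromide served as positive control.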

[3] = Cell Viability - LYMP2-005 (AID 967); further: potency means the concentration at half of the fitted maximal effect
Procedure, shortened: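 qHTS viability screen in LYMP2-005 cells: 24 h at 37 C with compound, ATP luminescence via CellTiter-Glo, AC50 from Hill curves.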

[4] = Cell Viability - LYMP2-009 (AID 968); further: potency means the concentration at half of the fitted maximal effect; nearly all actives have a fitted effect of over 55% in size
[5] = Cell Viability - LYMP2-011 (AID 969); further: potency means the concentration at half of the fitted maximal effect; nearly all actives have a fitted effect of over 60% in size
Procedure, shortened: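 In this qHTS cytotoxicity format, compounds are tested across concentrations on human lymphoblastoid cells in complete medium for 24 hours at 37 C. Viability is taken as cellular ATP measured by luciferase luminescence.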

[6] = Cell Viability - LYMP2-013 (AID 970); further: potency means the concentration at half of the fitted maximal effect; nearly all actives have a fitted effect of over 55% in size
Procedure, shortened: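 Cytotoxicity is scored as a concentration-dependent drop in intracellular ATP in human lymphoblastoid cells after 24 hr compound exposure at 37 C. ATP is quantified by luciferase luminescence, and AC50 values come from Hill-equation modeling.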

[7] = Cell Viability - LYMP2-015 (AID 971); further: potency means the concentration at half of the fitted maximal effect; nearly all actives have a fitted effect of over 55% in size
Procedure, shortened: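 Cells are seeded at 2500 per well and incubated 5 hr at 37 C. Compounds are added across a concentration series for 24 hr at 37 C. CellTiter-Glo is added, and luminescence is read after 30 min at room temperature.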

[8] = Cell Viability - LYMP2-017 (AID 972); further: potency means the concentration at half of the fitted maximal effect; nearly all actives have a fitted effect of over 55% in size
Procedure, shortened: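 Cytotoxicity is scored as a concentration-dependent drop in cellular ATP in a human lymphoblastoid line after 24 hr treatment at 37 C. Values are AC50s from Hill-equation modelling.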

[9] = Cell Viability - LYMP2-019 (AID 973)
Procedure, shortened: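 Cytotoxicity is scored as a concentration-dependent drop in cellular ATP after cells (2500/well) receive compound for 24 hr at 37 C. Tetraoctylammonium bromide serves as positive control.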

[10] = Cell Viability - LYMP2-021 (AID 974)
Procedure, shortened: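 Loss of cellular ATP, measured with a luciferase-based CellTiter-Glo readout, serves as the toxicity signal in human lymphoblastoid cells treated for 24 hours at 37 C. Potency is reported as AC50 from a standard Hill model.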

[11] = Cell Viability - LYMP2-023 (AID 975)
Procedure, shortened: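 Steps: seed 2500 human lymphoblastoid cells per well, incubate 5 hr at 37 C, add compound for 24 hr at 37 C, add CellTiter-Glo, hold 30 min at room temperature, read luminescence. AC50 derived by Hill modelling.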

[12] = Cell Viability - LYMP2-025 (AID 976); further: potency means the concentration at half of the fitted maximal effect
Procedure, shortened: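 Acute cytotoxicity is scored as a concentration-dependent fall in intracellular ATP, measured by luciferase luminescence, in human lymphoblastoid LYMP2-025 cells exposed to compound for 24 hours at 37 C. AC50 values come from standard Hill fits.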

[13] = Cell Viability - LYMP2-002 (AID 977);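 further: potency means the concentration at half of the fitted maximal effect; compound exposure lasted 24 h at 37 °C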
Procedure, shortened: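 Human lymphoblastoid cells (2500/well) in complete medium were preincubated 5 hr at 37 C, then exposed to compounds for 24 hr at 37 C. Intracellular ATP was read by CellTiter-Glo luminescence; AC50 came from Hill-equation concentration-response fits.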

[14] = Cell Viability - LYMP2-006 (AID 978); further: potency means the concentration at half of the fitted maximal effect; nearly all actives have a fitted effect of over 60% in size
Procedure, shortened: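 Concentration-dependent loss of intracellular ATP in a human lymphoblastoid line after 24 hr treatment at 37 C was measured by CellTiter-Glo luminescence, with AC50 values obtained from standard Hill-equation modelling.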

[15] = Cell Viability - LYMP2-007 (AID 979);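 further: potency means the concentration at half of the fitted maximal effect; cells exposed to compound for 24 h before reading; nearly all actives have a fitted effect of over 60% in size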
Procedure, shortened: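 Cells are seeded at 2500 per well and rested 5 hr. Compounds are then added over a concentration series for 24 hr at 37 C. CellTiter-Glo is added for 30 min at room temperature before luminescence reading.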

[16] = Cell Viability - LYMP2-008 (AID 980); further: potency means the concentration at half of the fitted maximal effect; nearly all actives have a fitted effect of over 60% in size
Procedure, shortened: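 Cells seeded at 2500/well and rested 5 hr at 37 C; compounds added over a concentration range and incubated 24 hr at 37 C; CellTiter-Glo added, 30 min at room temperature; luminescence read and AC50 fitted with Hill model.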

[17] = Cell Viability - LYMP2-010 (AID 981)
Procedure, shortened: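 Steps: seed 2500 LYMP2-010 cells per well; incubate 5 hr at 37 C; add compound; incubate 24 hr at 37 C; add CellTiter-Glo, wait 30 min at room temperature; read luminescence. Concentration-response fitted to Hill equation for AC50.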

[18] = Cell Viability - LYMP2-012 (AID 982)
[19] = Cell Viability - LYMP2-014 (AID 983); further: potency means the concentration at half of the fitted maximal effect; nearly all actives have a fitted effect of over 50% in size
Procedure, shortened: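 Cells are plated at 2500/well and left 5 hr at 37 C. Compounds are added across a concentration range and incubated 24 hr at 37 C in complete medium. CellTiter-Glo is added, and luminescence is read after 30 min at room temperature.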

[20] = Cell Viability - LYMP2-016 (AID 984)
Procedure, shortened: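 Acute toxicity in a Coriell human lymphoblastoid line is scored as loss of intracellular ATP over 24 h of treatment in complete medium. CellTiter-Glo signal is fitted across concentrations with the Hill equation to give AC50.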

[21] = Cell Viability - LYMP2-018 (AID 985); further: potency means the concentration at half of the fitted maximal effect; nearly all actives have a fitted effect of over 50% in size
Procedure, shortened: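 Seed 2500 lymphoblastoid cells per well, incubate 5 hr at 37 C, add compound and incubate 24 hr at 37 C, add CellTiter-Glo, wait 30 min at room temperature, then read luminescence.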

[22] = Cell Viability - LYMP2-020 (AID 986)
Procedure, shortened: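 Seed 2500 cells per well and incubate 5 hr at 37 C. Add compounds at a concentration series and incubate 24 hr at 37 C. Add CellTiter-Glo, wait 30 min at RT, read luminescence, and fit a Hill curve for AC50.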

[23] = Cell Viability - LYMP2-022 (AID 987)
Procedure, shortened: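 Cells were seeded at 2500 per well, rested 5 hr at 37 C, and treated with titrated compounds for 24 hr at 37 C. Cellular ATP was then quantified by luciferase luminescence, and AC50 values were derived from Hill-modelled concentration-response curves.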

[24] = Cell Viability - LYMP2-024 (AID 988)
Procedure, shortened: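 qHTS cytotoxicity, human lymphoblastoid line, complete medium; 24 h cpd treatment, 37 C; CellTiter-Glo ATP luminescence readout; tetraoctylammonium bromide positive control; AC50 via Hill fit.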

[25] = Cell Viability - LYMP2-026 (AID 989); further: potency means the concentration at half of the fitted maximal effect; nearly all actives have a fitted effect of over 50% in size
Procedure, shortened: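 Cells are seeded at 2500 per well and held 5 hr at 37 C. Compounds are added in concentration series for 24 hr, then CellTiter-Glo reagent is applied and luminescence read.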

[26] = Cell Viability - LYMP1-002 - Assay at 24 hr (AID 993); further: potency means the concentration at half of the fitted maximal effect
Procedure, shortened: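 Acute toxicity is measured as concentration-dependent loss of cellular ATP in a human lymphoblastoid line (Coriell LYMP1-002) after 24 h treatment in complete medium. ATP is quantified by luciferase luminescence and AC50 derived by Hill modelling.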

[27] = Cell Viability - LYMP1-002 - Assay at 40 hr (AID 994)
Procedure, shortened: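 Cells are plated at 2500 per well and rested 5 hr at 37 C. Compounds are added and incubated 40 hr at 37 C. CellTiter-Glo reagent is added for 30 min at room temperature before luminescence is read.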

[28] = molecular target: Bile acid receptor (Homo sapiens) (UniProt Q96RI1); experiment: qHTS assay for small molecule antagonists of farnesoid X receptor signaling (AID 588526; calls by dose curve; further: on the % scale 0 is the no-effect control and ±100 the full control effect)
Chain of Bile acid receptor (Homo sapiens) (Q96RI1 whole entry, looked up): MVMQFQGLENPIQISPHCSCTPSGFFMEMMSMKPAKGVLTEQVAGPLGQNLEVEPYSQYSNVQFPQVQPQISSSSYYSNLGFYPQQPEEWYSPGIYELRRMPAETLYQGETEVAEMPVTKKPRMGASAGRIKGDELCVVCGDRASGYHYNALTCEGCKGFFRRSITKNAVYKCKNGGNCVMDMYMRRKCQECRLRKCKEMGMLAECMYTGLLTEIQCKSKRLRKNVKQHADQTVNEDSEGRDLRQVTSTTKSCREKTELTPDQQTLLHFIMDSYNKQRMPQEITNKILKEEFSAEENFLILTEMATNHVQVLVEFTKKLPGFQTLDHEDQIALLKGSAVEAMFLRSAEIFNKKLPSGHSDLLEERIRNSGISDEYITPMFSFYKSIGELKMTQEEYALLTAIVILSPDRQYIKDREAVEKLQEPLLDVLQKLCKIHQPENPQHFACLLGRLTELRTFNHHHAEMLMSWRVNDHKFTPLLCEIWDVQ
Procedure, shortened: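 Beta-lactamase reporter antagonist mode: HEK293T FXR-UAS-bla cells, titrated compound, CDCA stimulation, 16 h 37 C, CCF4 dye 2 h RT. Data normalized to CDCA 50 uM and DMSO; Hill-fit IC50.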

[29] = molecular target: Peroxisome proliferator-activated receptor gamma (Homo sapiens) (UniProt P37231); experiment: qHTS assay for small molecule agonists of peroxisome proliferator-activated receptor gamma signaling (AID 588536; active means well fitted curve in the direction sought with a large enough effect in the signal ratio, with a control signal flat, not every such curve was filed as active; the % refers to the signal ratio;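 further: 0% = DMSO basal wells and 100% = rosiglitazone at 2 µM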)
Chain of Peroxisome proliferator-activated receptor gamma (Homo sapiens) (P37231 whole entry, looked up): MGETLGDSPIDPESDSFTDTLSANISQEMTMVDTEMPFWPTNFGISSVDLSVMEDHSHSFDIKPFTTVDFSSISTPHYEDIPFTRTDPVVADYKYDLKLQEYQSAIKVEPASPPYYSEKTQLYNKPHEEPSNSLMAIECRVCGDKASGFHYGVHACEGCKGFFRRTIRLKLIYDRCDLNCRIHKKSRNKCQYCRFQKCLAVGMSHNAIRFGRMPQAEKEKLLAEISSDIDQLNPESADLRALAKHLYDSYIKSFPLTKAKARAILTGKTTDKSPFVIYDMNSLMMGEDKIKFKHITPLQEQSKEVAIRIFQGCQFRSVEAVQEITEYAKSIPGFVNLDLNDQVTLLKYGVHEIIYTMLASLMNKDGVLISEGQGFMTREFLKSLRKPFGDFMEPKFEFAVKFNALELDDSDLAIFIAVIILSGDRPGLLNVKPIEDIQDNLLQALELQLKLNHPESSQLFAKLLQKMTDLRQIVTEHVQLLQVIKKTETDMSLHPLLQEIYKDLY
Procedure, shortened: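 Cells were plated and held 6–6.5 h at 37 C, then compounds were added as a titration series. After a further 16 h, CCF4 dye was loaded for 2 h at room temperature and emission at 460/530 nm recorded.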

[30] = qHTS assay for small molecule agonists of the antioxidant response element (ARE) signaling pathway (AID 651741; active means well fitted activation curve with a large enough effect in the signal ratio; the % refers to the signal ratio; further: potency means the concentration at half of the fitted maximal effect)
Procedure, shortened: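 Beta-lactamase reporter under ARE control in HepG2 cells, 2,000 per well, was induced by 16 h compound treatment at 37 C. Read-out was fluorescence from LiveBLAzer B/G FRET substrate after 2 h at room temperature.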

[31] = qHTS assay for small molecule activators of the p53 signaling pathway (AID 651743; active means well fitted activation curve with a large enough effect in the signal ratio, not every such curve was filed as active; the % refers to the signal ratio; further: series mostly up to about 92 µM; % of control where 0% means no effect); settings: HCT-116 p53RE-bla, beta-lactamase FRET ratio, 16 h; activation: hits give high values
Procedure, shortened: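 After 16 hours compound treatment at 37 C, HCT-116 cells stably expressing p53RE-driven beta-lactamase were loaded with LiveBLAzer B/G FRET substrate for 2 hours at room temperature. Fluorescence intensity served as the p53 activation read-out.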

[32] = qHTS assay for small molecule disruptors of the mitochondrial membrane potential - 1 hr assay (AID 651754; calls by dose curve; further: potency means the concentration at half of the fitted maximal effect; nearly all actives have a fitted effect of over 35% in size)
Procedure, shortened: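 Loss of mitochondrial potential shifts the cationic dye from red mitochondrial aggregates to green cytoplasmic monomers. Cells (HepG2) are treated with compound for 1 hr before a 30 min dye incubation at 37C.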

[33] = qHTS assay for small molecule disruptors of the mitochondrial membrane potential - 5 hr assay (AID 651755; calls by dose curve; further: potency means the concentration at half of the fitted maximal effect; nearly all actives have a fitted effect of over 40% in size)
Procedure, shortened: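 Membrane-potential dye readout: red aggregate (540 ex/590 em) versus green monomer (490 ex/535 em) fluorescence after 30 min dye loading, following 5 hr compound exposure at 37C of overnight-plated HepG2 cells.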

[34] = qHTS assay for environmental chemicals that activate the Aryl hydrocarbon Receptor (AhR) signaling pathway (AID 651777); settings: 1A2-DRE human hepatoma cells, luciferase, 24 h; activation: hits give high values; further: % of control where 0% means no effect; nearly all actives have a fitted effect of over 15% in size
Procedure, shortened: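 Concentration–response screening used 1,200 1A2-DRE cells per well, 24 hr compound exposure (37 C, 5% CO2), and One-Glo luminescence as the AhR-driven CYP1A2 reporter signal.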

[35] = molecular target: Peroxisome proliferator-activated receptor alpha (Homo sapiens) (UniProt Q07869); experiment: qHTS assay for small molecule agonists of the peroxisome proliferator-activated receptor alpha (PPARalpha) signaling pathway (AID 651778); settings: PathHunter PPARalpha complementation, chemiluminescence, 6 h; max response: hits give high values; further: % of control where 0% means no effect
Chain of Peroxisome proliferator-activated receptor alpha (Homo sapiens) (Q07869 whole entry, looked up): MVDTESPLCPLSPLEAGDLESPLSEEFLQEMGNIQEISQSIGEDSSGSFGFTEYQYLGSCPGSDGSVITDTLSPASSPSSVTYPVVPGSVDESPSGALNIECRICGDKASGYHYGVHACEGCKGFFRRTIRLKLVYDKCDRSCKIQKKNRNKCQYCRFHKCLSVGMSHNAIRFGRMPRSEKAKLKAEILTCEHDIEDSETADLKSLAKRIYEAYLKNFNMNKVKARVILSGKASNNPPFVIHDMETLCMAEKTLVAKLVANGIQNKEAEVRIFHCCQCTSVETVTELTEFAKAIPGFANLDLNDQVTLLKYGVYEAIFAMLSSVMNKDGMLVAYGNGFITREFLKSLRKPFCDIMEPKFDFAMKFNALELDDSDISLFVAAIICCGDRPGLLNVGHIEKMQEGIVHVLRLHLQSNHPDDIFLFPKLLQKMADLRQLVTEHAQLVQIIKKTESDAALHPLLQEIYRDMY
Procedure, shortened: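 Chemiluminescence from complemented enzyme reported PPARalpha activation in cells after 6 hr of compound treatment at 37 C. The detection reagent was incubated for 60 min at room temperature, and compounds were scored as agonists.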

[36] = molecular target: Nuclear receptor ROR-gamma (Homo sapiens) (UniProt P51449); experiment: qHTS assay for small molecule antagonists of the retinoid-related orphan receptor gamma (ROR-gamma) signaling pathway (AID 651802)
Chain of Nuclear receptor ROR-gamma (Homo sapiens) (P51449 whole entry, looked up): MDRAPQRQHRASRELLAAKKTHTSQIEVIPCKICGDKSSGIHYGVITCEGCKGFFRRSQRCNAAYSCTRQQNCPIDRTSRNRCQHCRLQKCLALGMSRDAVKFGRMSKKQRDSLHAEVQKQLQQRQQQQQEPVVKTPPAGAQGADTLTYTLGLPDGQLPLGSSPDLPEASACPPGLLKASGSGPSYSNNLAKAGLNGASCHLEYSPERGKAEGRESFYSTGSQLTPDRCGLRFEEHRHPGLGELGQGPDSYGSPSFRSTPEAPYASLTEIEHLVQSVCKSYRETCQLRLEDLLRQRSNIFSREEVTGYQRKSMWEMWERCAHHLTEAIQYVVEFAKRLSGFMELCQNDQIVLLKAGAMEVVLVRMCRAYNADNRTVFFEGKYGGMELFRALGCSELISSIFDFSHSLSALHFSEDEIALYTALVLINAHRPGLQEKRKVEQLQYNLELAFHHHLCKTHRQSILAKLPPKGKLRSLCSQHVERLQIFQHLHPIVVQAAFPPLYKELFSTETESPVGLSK
Procedure, shortened: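 Steps: cells dispensed; compound or DMSO transferred by pin tool; doxycycline added to induce the ROR response element-driven luciferase; plates held 16hr at 37C; ONE-Glo added and luminescence measured.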

[37] = qHTS assay for small molecule agonists of the antioxidant response element (ARE) signaling pathway measured by Nrf2-dependant transcriptional activity (AID 720636; active means well fitted curve in the direction sought with a large enough effect in the repeat runs; an effect the other way counts as inactive or inconclusive;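 further: HepG2 cells with an ARE-driven luciferase reporter; % of control where 0% means no effect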)
Procedure, shortened: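 Attachment 6 hr at 37 C, then compound versus DMSO vehicle for 16 hr in ARE-luc HepG2 cells (1% dialyzed FBS); luminescence recorded 30 min after ONE-Glo addition at room temperature.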

[38] = qHTS assay for small molecule antagonists of the retinoid-related orphan receptor gamma (ROR-gamma) signaling pathway - cell viability counter screen (AID 720652; active means well fitted curve in the direction sought with a large enough effect in the repeat runs; an effect the other way counts as inactive or inconclusive;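 further: potency means the concentration at half of the fitted maximal effect; compound exposure lasted 16 hr before ATP read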)
Procedure, shortened: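 Steps: seed CHO cells bearing TET-inducible ROR and ROR response element-luciferase; rest 5 hr at 37 C; add compound, then doxycycline; incubate 16 hr; add CellTiter-Glo and read luminescence as ATP-based viability.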

[39] = qHTS assay for cell viability of HEK293 cells (AID 743288); settings: ATP luminescence (CellTiter-Glo), 18 h; max response: hits give low values
Procedure, shortened: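 Quantitative high-throughput screen: compounds were pinned onto parental HEK293 cells (2,000 per well) after a minimum 5 h settling at 37 C, incubated 18 h at 37 C, and intracellular ATP measured by luciferase luminescence.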

[40] = qHTS assay for small molecule activators of the human pregnane X receptor (PXR) signaling pathway (AID 720659; call rule not given here; further: 0% is about no effect)

N=C1C=CC(=C(c2ccc(N)cc2)c2ccc(N)cc2)C=C1
active: Potency [1] 15.8 µM | Potency [2] 12.6 µM | Potency [3] 12.6 µM | Potency [4] 7.94 µM | Potency [5] 7.94 µM | Potency [6] 12.6 µM | Potency [7] 10 µM | Potency [8] 12.6 µM | Potency [9] 7.94 µM | Potency [10] 7.94 µM | Potency [11] 10 µM | Potency [12] 10 µM | Potency [13] 7.94 µM | Potency [14] 10 µM | Potency [15] 7.94 µM | Potency [16] 7.94 µM | Potency [17] 7.94 µM | Potency [18] 7.94 µM | Potency [19] 7.94 µM | Potency [20] 7.94 µM | Potency [21] 7.94 µM | Potency [22] 3.98 µM | Potency [23] 3.16 µM | Potency [24] 7.94 µM | Potency [25] 7.94 µM | Potency [26] 12.6 µM | Potency [27] 15.8 µM | Potency [30] 42.2 µM | Potency [32] 1.33 µM | Potency [33] 0.531 µM | Potency [36] 6.68 µM | Potency [38] 18.8 µM | Potency [39] 31.6 µM
inactive: Potency [28] | outcome [29] | activation [31] 11.1% | activation [34] 3.01% | max response [35] -9.83% | Potency [37] | outcome [40]
